Screens deposited in PubChem BioAssay by several laboratories.
Kir21 block – blocks the mouse Kir2.1 inward-rectifier potassium channel | HEK293-Kir2.1, FluxOR thallium flux fluorescence; hits give low values | B-score at 10 µM | 0.85% of 310,000 active | P35561;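 active = fluorescence ratio B-score at or below minus 3 SD of library scores, with starting-brightness B-score within 2 SD, cut at about -4.2 in these data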;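 note: channel flux triggered by added potassium and thallium sulfate stimulus; B-score of peak minus minimum fluorescence over baseline after thallium stimulus; more negative B-score means stronger Kir2.1 block with less thallium influx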
ANO1 activ – activators or potentiators of mouse TMEM16A chloride channel; 0.3% of 340,000 active; Q8BHY3; B-score at 10 µM; HEK293 TMEM16A/YFP-H148Q/I152L, iodide quench fluorescence; hits give low values;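 active = fluorescence-ratio B-score plate-corrected deviation score at least 3 library SD below zero, with starting fluorescence score within 5 deviations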;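 note: channel opened by trigger with iodide after compound preincubation; score built on the fluorescence ratio of max minus min over baseline; more negative score means more quench and so TMEM16A activation or potentiation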
Rce1 inhib – blocks yeast Ras-converting enzyme; yeast membranes, quenched prenylated peptide cleavage fluorescence; calls only; 0.27% of 290,000 active; AID 2563;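 active = fall in fluorescence gain of 50% or more versus controls, with final raw signal at or below 3038400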;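 note: plate controls were neutral control wells for no effect and wells lacking membranes for full effect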
Target sequence (Q03530 whole entry, looked up): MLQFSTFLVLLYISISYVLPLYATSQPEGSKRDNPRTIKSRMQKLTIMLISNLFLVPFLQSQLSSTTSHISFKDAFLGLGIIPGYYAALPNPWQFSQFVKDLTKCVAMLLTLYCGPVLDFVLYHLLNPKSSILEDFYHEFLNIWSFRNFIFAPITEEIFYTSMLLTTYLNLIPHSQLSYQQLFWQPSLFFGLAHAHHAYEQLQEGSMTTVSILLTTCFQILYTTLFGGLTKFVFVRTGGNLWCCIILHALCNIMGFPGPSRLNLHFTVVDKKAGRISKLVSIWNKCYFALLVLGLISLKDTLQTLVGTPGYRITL
CHT PAM – human CHT allosteric activation; 0.49% of 310,000 active; Q9GZV3; B-score at 10 µM; AID 488977; CHT-expressing cells, membrane potential dye, choline EC20; hits give high values; LV-AA mutant CHT in HEK293 cells;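 active = initial fluorescence not abnormally high and integrated response B-score, plate-corrected, over 3 SD above library mean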
CHT inh – inhibitors of human choline transporter CHT; Q9GZV3; CHT-expressing cells, membrane potential dye, choline response; hits give low values; B-score at 10 µM; 0.86% of 310,000 active;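 active = B-score over 3 SD under the library average, and starting fluorescence ratio not unusually high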;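 note: choline stimulus applied at its EC90 after an EC20 pre-addition; B-score computed on integrated fluorescence ratio after choline addition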
ANO1 block – mouse TMEM16A channel inhibition, primary screen. 1.2% of 310,000 active. normalized B-score (activity score, 25-100; higher = stronger inhibition) at 10 µM. HEK293 TMEM16A/YFP iodide influx fluorescence, ionomycin. AID 588511;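 active = ratio plate-corrected score three or more library SD toward inhibition, starting fluorescence score within five deviations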;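 note: score derived from kinetic fluorescence span divided by baseline fluorescence per well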
TMEM16A reconf – TMEM16A (mouse) chloride channel inhibition, re-confirmation. shares compounds with ANO1 block. inhibition, % at 10 µM. HEK293 TMEM16A/YFP-H148Q, iodide quench fluorescence; ionomycin added to raise cell calcium. 39% of 2,300 active. AID 652189;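 active = mean duplicate percent inhibition, scaled so buffer wells are 0 and the reference blocker 100, over three buffer SD above buffer mean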
HEK293 Ca mobil – calcium mobilization counter-screen hit for TMEM16A inhibitor series; calcium response (% of ionomycin), % at 10 µM; 2% of 2,300 active; TMEM16A/YFP HEK293, Fluo4 calcium mobilization; AID 652231; shares compounds with ANO1 block;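 active = duplicate-averaged calcium signal over 20% of the ionomycin maximum, relative to buffer baseline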;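 note: each well's signal is peak minus trough fluorescence divided by its pre-addition baseline; 0% = buffer wells and 100% = ionomycin wells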
Parental YFP cnt – counter-screen for TMEM16A inhibitors: effect in parental YFP-HEK293 cells. iodide YFP quench, ionomycin. AID 652233. 2,300 tested, under 10 active. YFP ratio F(max-min)/F0 at 10 µM. shares compounds with ANO1 block;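 active = yellow fluorescent protein signal ratio exceeding the buffer control mean by over 5 SD of those controls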;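 note: ratio is mean of duplicate wells from kinetic YFP trace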
ClC-1 inh – blocks the rat ClC-1 voltage-dependent chloride channel; shares compounds with ANO1 block; CHO ClC-1-YFP, iodide influx fluorescence quench; iodide control reads 0, buffer control 100; ratio percent, % at 10 µM; 2,300 tested, under 10 active; AID 652236;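 active = duplicate-mean ratio percent above the mean of iodide-only control wells, which defines zero, plus 5 of their SD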;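 note: higher percent means stronger block of ClC-1 iodide influx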
* = called active by the depositor; i = inactive; . = no result shown. Shown are actives, neighbours in structure and some others; about 3.2% of the full set was active somewhere.

SMILES	Kir21 block	ANO1 activ	Rce1 inhib	CHT PAM	CHT inh	ANO1 block	TMEM16A reconf	HEK293 Ca mobil	Parental YFP cnt	ClC-1 inh
Cc1cc(C)n(-c2nc3sc4c(c3c3nnc(SC(C)C)n23)CC(C)(C)OC4)n1	.	i	.	i	i	100*	i	i	-1	-7
CC[n+]1c(/C=C2/C=C(C)CC(C)(C)C2)sc2ccc(OC)cc21	-6	i	i	i	i	25*	56%*	i	-0.89	-26
O=C1NC2(CCCCCC2)C(=O)N1Cc1ccccc1Br	0.65	i	i	i	i	i	.	.	.	.
Cc1cccc2cc3c(N)c(C(=O)Nc4ccc(N5CCOCC5)cc4)sc3nc12	-2.9	i	i	i	i	i	i	i	-1.1	0
CCc1ccc(NC(=O)CC2C(=O)N(c3ccc(C)cc3)C(=O)N2C2CC2)cc1 (configuration not stated)	-0.02	i	i	i	i	i	.	.	.	.
Cc1onc(-c2c(Cl)cccc2Cl)c1C(=O)Nc1ccc2c(c1)OCCO2	.	i	.	i	i	100*	i	i	-1	-15
CNC(=S)N1N=C(c2ccc(OC)cc2)CC1c1ccccc1Cl (configuration not stated)	-1.2	i	i	i	i	25*	45%*	i	-0.9	-6
CCOC(=O)c1[nH]c(C)c(C(=O)Nc2ccc3c(c2)OCCO3)c1C	-0.9	i	i	i	i	25*	i	i	-0.98	-2
CSc1nnc(N2C(=O)C(O)=C(C(=O)c3ccco3)C2c2cccc(Cl)c2)s1 (configuration not stated)	-3.5	i	i	i	i	i	.	.	.	.
Cc1onc(-c2ccccc2Cl)c1C(=O)Nc1cccc(-c2cn3cccnc3n2)c1	.	i	.	i	i	25*	i	i	-0.95	-8
CC(C)c1ccc(NC2CCCN(C(=O)c3cc(C(C)C)[nH]n3)C2)cc1 (configuration not stated)	0.18	i	i	.	.	.	.	.	.	.
COC(=O)[C@H](C)NC(=O)NCc1ccccc1	-0.13	i	i	i	i	i	.	.	.	.
Cc1nc(SCc2ccc(Cl)c(Cl)c2)ncc1C(=O)O	0.13	i	i	i	i	25*	22%*	i	-0.73	-5
CC(c1ccon1)N(C)Cc1cn(C)nc1-c1cccc(Cl)c1 (configuration not stated)	0.51	i	i	i	i	i	.	.	.	.
COCC(=O)NCCSc1c(C)[nH]c2ccccc12	-1.8	i	i	i	i	100*	i	i	-0.92	-7
COc1ccccc1N1CCN(c2ncnc3c2oc2ccccc23)CC1	-2.7	i	i	i	i	100*	i	i	-1	-8
Clc1ccc(SCc2nc3ccccc3[nH]2)cc1	2.1	i	i	i	i	i	.	.	.	.
Cc1cc(Cl)c(S(=O)(=O)N2CCSCC2)cc1OCC(=O)NC1CCCCC1	-0.71	i	i	i	i	100*	28%*	i	-0.9	-12
CCOC(=O)N1CCC(N(C(=O)Nc2ccc(Cl)c(Cl)c2)C(C)CC)CC1 (configuration not stated)	0.35	i	i	i	i	25*	i	i	-1.1	-11
CCOc1ccc(CN2CCC(n3nccc3NC(=O)CCCc3ccccc3)CC2)cc1	-0.64	i	i	i	i	25*	i	i	-0.98	-2
COc1cc(CN2CCC(n3nccc3NC(=O)CCCc3ccccc3)CC2)ccc1F	-2.2	i	i	i	i	25*	16%*	i	-0.89	-6
Cc1csc2c(N3CCN(C(=O)Nc4ccc(Cl)c(Cl)c4)CC3)ncnc12	3.2	i	i	i	i	25*	29%*	i	-0.8	-20
COc1ccc(NS(=O)(=O)c2cc3c4c(c2)CCN4C(=O)CC3)c(OC)c1	-1.3	i	i	.	.	.	.	.	.	.
CCN1CCN(C(=O)Cn2nc(C)c3sc4ccccc4c3c2=O)CC1	-0.13	i	i	i	i	i	.	.	.	.
CCN(CC)CCN(C(=O)c1ccc(Br)s1)c1nc2cc3c(cc2s1)OCCO3	1.1	i	i	i	i	i	.	.	.	.
SMILES	Kir21 block	ANO1 activ	Rce1 inhib	CHT PAM	CHT inh	ANO1 block	TMEM16A reconf	HEK293 Ca mobil	Parental YFP cnt	ClC-1 inh
O=S(=O)(c1ccccc1)N1CCN(c2ccnc3cc(Cl)ccc23)CC1	-0.16	i	i	i	i	100*	i	i	-0.88	-5
COc1cc(/C=N/Nc2nc(N3CCCC3)nc(N3CCCC3)n2)ccc1OCc1ccccc1F	-1	i	i	i	i	i	.	.	.	.
C/C=C1\COC(C(=O)NCc2ccccc2)(C(F)(F)F)C=C1C=C(C)C (configuration not stated)	-1.2	i	i	i	i	100*	i	i	-1.3	-13
CCOc1ccccc1NC(=O)CSc1nc2ccccc2nc1N1CCOCC1	0.39	i	i	i	i	i	.	.	.	.
O=c1cc(-c2ccccc2Cl)oc2c(NS(=O)(=O)c3cccs3)ccc(O)c12	-0.43	i	i	i	i	25*	27%*	i	-0.99	-4
COC(=O)c1cccc(NC(=O)CCc2c(C)noc2C)c1	.	i	.	.	.	.	.	.	.	.
O=C(NCCn1cc(SCc2ccccc2)c2ccccc21)c1ccccc1F	-1.1	i	i	i	i	25*	i	i	-1.2	-10
COc1ccc(C=O)cc1Cn1ccnc1C	-0.29	i	i	i	i	i	.	.	.	.
Cc1cc(C)c(NC(=O)c2ccc(CNS(=O)(=O)c3cc(C(F)(F)F)ccc3Cl)cc2)c(C)c1	-2.2	i	i	i	i	i	.	.	.	.
O=C(NCc1cccc(Cl)c1)c1cccc(OC2CCN(C(=O)C3CC3)CC2)c1	0.1	i	i	i	i	100*	i	i	-1.1	-17
CCOC(=O)CSc1nnc(COc2cccc(C)c2)o1	0.23	i	i	i	i	i	.	.	.	.
Cc1ccc(C(=O)CSc2nc3ccccc3c(=O)[nH]2)cc1	0.17	i	i	i	i	100*	i	i	-1	-12
CC1=CC(C)(C)N(S(=O)(=O)c2ccc(C)cc2)c2ccc(C)cc21	1.1	i	i	i	i	25*	i	i	-1.2	-12
